# Data from PubChem BioAssay (NCATS).
# Values without a mark were called inactive. The rule behind the calls is not given here.
# Test system: HIV-1 nucleocapsid protein NCp7 (binding to TG oligonucleotide)
# Experiment: HIV Nucleocapsid (AID 346);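 note: potency is for inhibitors that block NC binding and lower polarization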
# Settings: HIV-1 NC / fluorescein-TGTGTGTG probe, fluorescence polarization
# Summary of the method: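 HIV-1 NC (100 nM) binding to fluorescein-labelled ssDNA TG4xF (10 nM) in Hepes pH 7.5, 250mM NaCl, 1uM ZnCl2, TCEP and 2-mercaptoethanol; compounds pin-transferred, 1 hr room temperature, fluorescence polarization read on CCD imager.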
# Potency is the fitted concentration of half-maximal effect.
row,SMILES,Potency [µM]
1,CC(C)CN1CCCC2(CCN(C(=O)c3cccn3C)CC2)C1,> 20
2,CN(C)c1ccc(-c2cncnc2NCc2ccccc2)cc1,> 20
3,Cc1noc(C)c1C(=O)N1CCC[C@@]2(CCN(C(=O)NC(C)C)C2)C1,> 20
4,O=C(Nc1cccc(F)c1)N1CC[C@@]2(CCCN(C(=O)c3cc(C(F)(F)F)cc(C(F)(F)F)c3)C2)C1,> 20
5,COc1ccc(Oc2ncc3ncc(=O)n(Cc4cccc(OC)c4)c3n2)cc1,> 20
6,COCCn1c(=O)c(-c2ccc(OC)cc2)nc2cnc(N3CCNCC3)nc21,> 20
7,O=c1c(-c2ccc(Cl)cc2)nc2cncnc2n1Cc1ccccc1,> 20
8,COCC(=O)N1CCC[C@@]2(CCN(C(c3ccccc3)c3ccccc3)C2)C1,> 20
9,O=C(Nc1cccc(F)c1)N1CC[C@@]2(CCCNC2)C1,> 20
10,COc1ccccc1CNc1ccnc(-c2c(C)noc2C)n1,> 20
11,CC(C)NC(=O)N1CC[C@@]2(CCCN(C(=O)c3cnccn3)C2)C1,> 20
12,Cc1cccc(CNc2ncnc3ccc(-c4ccc(C(=O)N(C)C)cc4)cc23)c1,> 20
13,CC(=O)N1CCC2(CCCN(c3cccc(-c4ccccc4)c3)C2)CC1,> 20
14,COCCn1c(=O)cnc2cnc(Oc3ccccc3)nc21,> 20
15,CN(C)C(=O)c1ccc(-c2nc(Nc3ccccc3)c3ccccc3n2)cc1,> 20
16,COc1ncc2nc(-c3ccccc3)c(=O)n(CCC#N)c2n1,> 20
17,CCNc1ncc2nc(-c3ccc(OC)cc3)c(=O)n(CCc3ccccc3)c2n1,> 4
18,O=C(c1cnccn1)N1CCC2(CC1)CCN(c1ccccn1)CC2,> 20
19,COC(=O)N1CCC2(CC1)CN(c1ccccn1)C2,> 20
20,COc1ccccc1CN1CCC2(CC1)CCN(S(C)(=O)=O)CC2,> 20

row,SMILES,Potency [µM]
1,CN(C)c1ccc(-c2ccc3ncnc(N4CCNCC4)c3c2)cc1,> 20
2,O=c1c(-c2ccc(F)cc2)nc2cnc(N3CCOCC3)nc2n1C[C@H]1CCCO1,> 20
3,CS(=O)(=O)Nc1cccc(-c2cc(NCc3ccccc3)ncn2)c1,> 20
4,COCCn1c(=O)c(-c2cccs2)nc2cnc(Nc3ccccc3)nc21,> 20
5,CCNc1ncc2nc(-c3cc(F)cc(F)c3)c(=O)n(C[C@H]3CCCO3)c2n1,> 20
6,Cc1ccccc1-c1nc(Nc2ccncc2)c2ccccc2n1,> 20
7,Cc1cnc(CNc2cc(-c3ccccc3Cl)ncn2)cn1,> 20
8,COc1cccc(Cn2c(=O)c(C)nc3cnc(Oc4ccccc4)nc32)c1,> 20
9,O=C(c1ccco1)N1CCC2(CC1)CCN(c1ncccn1)CC2,> 20
10,Cn1cc(-c2nc3cnc(N4CCOCC4)nc3n(C3CC3)c2=O)c2ccccc21,> 20
11,O=C(Nc1cccc(F)c1)N1CCCC2(CCNCC2)C1,> 4
12,O=C(c1ccco1)N1CCC[C@@]2(CCN(c3ccccc3)C2)C1,> 20
13,CS(=O)(=O)N1CCC2(CC1)CN(c1cccc(-c3ccccc3)c1)C2,> 20
14,COc1cccc(Nc2ncc3nc(C)c(=O)n(C4CC4)c3n2)c1,> 20
15,Cc1cnc(CNc2ncncc2-c2cccc(NS(C)(=O)=O)c2)cn1,> 20
16,COc1ccc(C(=O)N2CCC3(CCN(C(=O)Nc4cccc(F)c4)CC3)CC2)cc1,> 20
17,COc1ncc2nc(-c3ccc(F)cc3)c(=O)n(C)c2n1,> 20
18,COc1ccc(Oc2ncc3nc(-c4ccc(F)cc4)c(=O)n(C4CC4)c3n2)cc1,> 20
19,Cc1cnc(CNc2nc(-c3ccc(N(C)C)cc3)nc3ccccc23)cn1,> 20
20,CNc1nc(-c2ccccc2Cl)nc2ccccc12,> 20
